Test results as given in PubChem BioAssay.
Active and inactive are the calls of the source.

Assays:
[1] = compounds binding Alexa647 anti-His antibody – biochemical, small-molecule microarray, 635 nm fluorescence, artefact control for SMM control protein annotation, primary screen (AID 1128); conditions: higher = more signal;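 note: score merges feature fluorescence with signal-to-noise for each printed compound spot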
[2] = tested on: Human papillomavirus type 1a E7 protein (residues 1-88); assay: HPV1a E7 small-molecule binders, primary screen, biochemical, small-molecule microarray, residues 1-88, 635 nm (AID 1129); conditions: small-molecule microarray binding, fluorescence 635 nm; higher = more signal
[3] = molecular target: Focal adhesion kinase 1 (Homo sapiens) (UniProt Q05397); assay: PTK2 protein binding on printed compound slides – biochemical, small-molecule microarray, 635/667 nm fluorescence, BSA, DTT, primary screen (AID 1130); conditions: 635 nm fluorescence, higher = more signal;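 note: composite of spot emission at 667 nm and signal to noise over triplicate slides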
[4] = tested on: Fibrinogen (Alexa647-labelled); assay: Alexa647-fibrinogen binding to printed small molecules – biochemical, small-molecule microarray, 635/667 nm fluorescence, artefact control for SMM control-protein annotation, profiling panel (AID 1131); conditions: fibrinogen-A647 binding fluorescence, higher = more signal;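 note: z-score merges 667 nm fluorescence with per-spot signal-to-noise over triplicate slides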
[5] = molecular target: Follistatin (Homo sapiens) (UniProt P19883); assay: FST protein binding to printed compounds – biochemical, small-molecule microarray, 635/667 nm fluorescence, primary screen (AID 1132); conditions: 635 nm fluorescence, higher = more signal
[6] = molecular target: Fibroblast growth factor 2 (Homo sapiens) (UniProt P09038); assay: basic fibroblast growth factor binding to printed compounds – biochemical, small-molecule microarray, 635/667 nm fluorescence, primary screen (AID 1133); conditions: FGF2, fluorescence 635/667, higher = more signal
[7] = JC-1 mitochondrial potential readout, lung cancer cells – cell-based, A549, JC-1 fluorescence, basal, 24 h, 100 nL, profiling panel (AID 1138); conditions: higher = more signal;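 note: A549 lung adenocarcinoma cells under basal conditions with no added stimulus; test concentration not given here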
Lefty1 = Lefty1 protein binding to printed compounds – biochemical, small-molecule microarray, 635/667 nm fluorescence, primary screen (AID 1139); conditions: fluorescence 635/667, higher = more signal
[8] = tested on: wheat germ agglutinin (Triticum aestivum), Alexa647-labelled; assay: Alexa647-WGA lectin binding to printed small molecules – biochemical, small-molecule microarray, 635/667 nm fluorescence, artefact control for SMM control-protein annotation, profiling panel (AID 1140); conditions: WGA-A647 binding, 635 nm fluorescence, higher = more signal;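 note: score merges 667 nm feature emission with signal to noise over triplicate slides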
[9] = molecular target: Luciferin 4-monooxygenase (Photinus pyralis) (UniProt P08659); assay: inhibition of purified Photinus pyralis luciferase – biochemical, luminescence, purified enzyme, 2006 set, primary screen (AID 1141); conditions: purified firefly luciferase, SteadyGlo luminescence, 30 min; higher = more signal, called active from +8 up or from −8 down;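 note: cell-free assay with purified firefly luciferase at 100 ng per well in PBS; test concentration not given here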
Sequence of Luciferin 4-monooxygenase (Photinus pyralis) (P08659 whole entry, looked up): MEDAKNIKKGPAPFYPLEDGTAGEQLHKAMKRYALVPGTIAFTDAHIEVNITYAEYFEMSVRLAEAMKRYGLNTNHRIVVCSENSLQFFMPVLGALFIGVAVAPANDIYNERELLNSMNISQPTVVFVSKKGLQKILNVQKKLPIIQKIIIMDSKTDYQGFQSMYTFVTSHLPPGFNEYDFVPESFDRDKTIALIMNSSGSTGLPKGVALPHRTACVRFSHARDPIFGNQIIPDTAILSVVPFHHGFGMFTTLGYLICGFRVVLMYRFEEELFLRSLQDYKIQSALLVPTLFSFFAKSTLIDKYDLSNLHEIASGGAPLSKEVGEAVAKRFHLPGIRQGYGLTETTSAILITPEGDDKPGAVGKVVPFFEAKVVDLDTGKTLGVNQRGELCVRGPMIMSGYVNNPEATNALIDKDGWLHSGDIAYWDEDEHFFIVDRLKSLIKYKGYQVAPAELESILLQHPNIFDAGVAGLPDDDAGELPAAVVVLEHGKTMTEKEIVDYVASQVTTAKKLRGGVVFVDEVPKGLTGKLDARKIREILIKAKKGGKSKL

Sequence of Focal adhesion kinase 1 (Homo sapiens) (Q05397 whole entry, looked up): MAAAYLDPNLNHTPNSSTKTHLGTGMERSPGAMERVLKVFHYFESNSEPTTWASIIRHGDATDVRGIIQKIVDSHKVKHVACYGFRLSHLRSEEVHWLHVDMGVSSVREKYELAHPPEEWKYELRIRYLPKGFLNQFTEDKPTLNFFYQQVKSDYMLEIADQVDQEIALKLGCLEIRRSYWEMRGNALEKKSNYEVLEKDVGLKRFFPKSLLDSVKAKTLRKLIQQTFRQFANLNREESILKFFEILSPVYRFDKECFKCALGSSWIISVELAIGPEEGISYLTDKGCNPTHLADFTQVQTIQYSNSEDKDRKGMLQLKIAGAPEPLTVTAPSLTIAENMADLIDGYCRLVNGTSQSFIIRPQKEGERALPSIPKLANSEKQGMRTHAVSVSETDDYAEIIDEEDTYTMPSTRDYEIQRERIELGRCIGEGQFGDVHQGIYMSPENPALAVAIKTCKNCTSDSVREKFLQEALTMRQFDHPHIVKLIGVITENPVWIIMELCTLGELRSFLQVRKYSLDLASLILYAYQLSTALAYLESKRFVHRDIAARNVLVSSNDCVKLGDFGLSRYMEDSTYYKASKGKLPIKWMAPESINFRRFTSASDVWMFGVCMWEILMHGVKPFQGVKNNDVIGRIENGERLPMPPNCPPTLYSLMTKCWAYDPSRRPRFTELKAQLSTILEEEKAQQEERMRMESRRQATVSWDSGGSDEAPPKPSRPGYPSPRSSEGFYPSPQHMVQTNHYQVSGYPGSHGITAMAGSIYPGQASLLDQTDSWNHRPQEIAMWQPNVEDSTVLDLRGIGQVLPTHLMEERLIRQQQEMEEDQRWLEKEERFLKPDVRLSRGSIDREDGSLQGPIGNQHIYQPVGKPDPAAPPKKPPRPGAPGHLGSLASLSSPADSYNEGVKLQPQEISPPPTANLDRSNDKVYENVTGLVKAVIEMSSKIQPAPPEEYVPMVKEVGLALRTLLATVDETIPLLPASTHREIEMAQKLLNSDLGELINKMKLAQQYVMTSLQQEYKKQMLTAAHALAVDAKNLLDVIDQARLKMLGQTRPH
Sequence of Fibroblast growth factor 2 (Homo sapiens) (P09038 whole entry, looked up): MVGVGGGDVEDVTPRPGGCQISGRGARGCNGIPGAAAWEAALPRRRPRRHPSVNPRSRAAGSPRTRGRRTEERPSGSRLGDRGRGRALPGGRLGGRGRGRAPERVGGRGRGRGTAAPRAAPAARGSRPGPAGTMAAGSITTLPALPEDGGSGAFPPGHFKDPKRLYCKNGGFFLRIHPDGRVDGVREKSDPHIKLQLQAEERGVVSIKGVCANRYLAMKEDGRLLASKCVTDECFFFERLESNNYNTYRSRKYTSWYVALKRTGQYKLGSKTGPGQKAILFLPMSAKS
Sequence of Follistatin (Homo sapiens) (P19883 whole entry, looked up): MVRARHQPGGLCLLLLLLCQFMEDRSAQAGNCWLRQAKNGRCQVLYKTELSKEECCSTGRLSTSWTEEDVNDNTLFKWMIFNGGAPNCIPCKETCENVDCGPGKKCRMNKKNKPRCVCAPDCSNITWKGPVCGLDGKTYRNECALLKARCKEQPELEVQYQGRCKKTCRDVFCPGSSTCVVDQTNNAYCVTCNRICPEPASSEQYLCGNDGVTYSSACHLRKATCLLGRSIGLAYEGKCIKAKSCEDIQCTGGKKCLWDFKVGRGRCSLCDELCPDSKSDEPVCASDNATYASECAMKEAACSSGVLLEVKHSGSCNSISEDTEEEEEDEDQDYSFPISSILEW

SMILES | composite z-score [1] | composite z-score [2] | composite z-score [3] | composite z-score [4] | composite z-score [5] | composite z-score [6] | z-score [7] | composite z-score (Lefty1) | composite z-score [8] | z-score [9]
O=C1C[C@@H](O)[C@@H](O)[C@@H]2[C@@H]3C(=O)N(C[C@@H]4CCCO4)C(=O)[C@@H]3CC[C@H]12 | 0.284 | 0.569 | -0.266 | 0.684 | 0.236 | 0.538 | 0.991 | 0.548 | 0.085 | -0.635 (inactive)
COc1ccc(COC(=O)NN=C2C[C@@H](O)[C@@H](O)[C@@H]3[C@@H]4C(=O)N(C5CCCCC5)C(=O)[C@@H]4CC[C@H]23)cc1 | -0.823 | -0.552 | -0.497 | -0.439 | -1.72 | -1.04 | 0.195 | -1.42 | 0.778 | -0.224 (inactive)
O=C1C=C[C@@H](O)[C@@H]2[C@@H]3C(=O)N(C[C@@H]4CCCO4)C(=O)[C@@H]3CC[C@@H]12 | 0.518 | 0.686 | 0.18 | 0.418 | 0.23 | 0.535 | -0.117 | 0.756 | 0.221 | -0.0563 (inactive)
CCOC(=O)NN=C1C[C@@H](O)[C@@H](O)[C@@H]2[C@@H]3C(=O)N([C@@H](C)c4ccccc4)C(=O)[C@@H]3CC[C@H]12 | 0.236 | 0.416 | -0.35 | 0.65 | 0.285 | 0.166 | -0.877 | 0.246 | 0.152 | 0.846 (inactive)
CC(C)CON=C1C[C@@H](O)[C@@H](O)[C@@H]2[C@@H]3C(=O)N(C[C@@H]4CCCO4)C(=O)[C@@H]3CC[C@@H]12 | 0.0488 | -0.0845 | 0.348 | 0.222 | -0.341 | -0.0796 | 0.221 | -0.399 | 0.561 | 0.141 (inactive)
CCCNC(=O)OC[C@H]1O[C@H](CCON=C(C)C)C=C[C@@H]1Oc1ccc(OC)cc1 | 1.82 | -0.124 | 0.105 | 0.448 | -0.132 | -0.245 | -0.218 | 0.0114 | -0.0321 | -0.129 (inactive)
CC(C)(C)N1C(=O)[C@H]2[C@H]3[C@H](O)[C@H](O)CC(=NO[C@@H]4O[C@H](CO)[C@@H](O)[C@H](O)[C@H]4O)[C@H]3CC[C@H]2C1=O | 0.492 | 0.15 | -0.0244 | -1.06 | 0.86 | 0.348 | -1.43 | 0.585 | -0.297 | 0.585 (inactive)
CCN1C(=O)[C@H]2[C@H]3[C@H](O)[C@H](O)CC(=NO[C@@H](C)c4cn([C@H](CO)Cc5ccccc5)nn4)[C@@H]3CC[C@H]2C1=O | 3.32 | 1.11 | -0.0643 | 0.752 | 0.579 | 0.894 | -0.719 | 0.926 | 1.05 | 0.465 (inactive)
O=C(C=Cc1ccc2c(c1)OCO2)c1ccc(F)cc1 | 0.877 | -0.575 | -0.174 | 0.0796 | 0.853 | 1.31 | -0.0292 | 1.21 | -0.177 | -6.89 (inactive)
COC(=O)[C@@H]1CC[C@H](C)[C@@H](c2ccc(C)cc2)N1C(=O)c1ccc(C=NO[C@@H](C)c2cn([C@H](CO)Cc3ccccc3)nn2)cc1 | 1.37 | 1.13 | 0.262 | 0.648 | 0.717 | 1.16 | 1.04 | 1.23 | 0.147 | -0.249 (inactive)
CO[C@H]1COC(=O)CC=C[C@H](C)[C@@H](OC)COC(=O)[C@@H](C)NC(=O)CC=C[C@@H]1C | 0.437 | -1.32 | -0.535 | -1.31 | 1.45 | 1.1 | -1.05 | 1.47 | 0.0216 | 0.674 (inactive)
COC(=O)CC=C[C@@H](C)[C@@H](C=NOC[C@H]1O[C@H](c2ccccc2)C=C[C@@H]1Oc1ccc(OC)cc1)NS(=O)(=O)c1ccc(C)cc1 | -1.16 | -1.1 | -0.217 | -0.85 | -1.04 | -0.528 | -0.173 | -1.11 | -0.542 | 0.847 (inactive)
CO[C@H]1COC(=O)CCC[C@@H](C)[C@H](OC)COC(=O)[C@@H](C)NC(=O)CC=C[C@@H]1C | -0.132 | -1.12 | -0.154 | -0.737 | 1.12 | 1.17 | -0.716 | 1.42 | -0.878 | 0.624 (inactive)
COC(=O)CC=C[C@@H](C)[C@H](OCc1cccc(-c2ccccc2)c1)C1CCCCC1 | -0.791 | -0.46 | -0.0125 | -0.14 | 0.768 | -0.226 | 0.237 | 0.0133 | 0.534 | -0.0245 (inactive)
CCOC(=O)NN=C1C[C@@H](O)[C@@H](O)[C@@H]2[C@@H]3C(=O)N(c4cccc(Oc5ccccc5)c4)C(=O)[C@@H]3CC[C@@H]12 | -0.103 | 0.45 | 0.0767 | 0.681 | -0.445 | -0.248 | -0.44 | -0.318 | 0.327 | 0.607 (inactive)
O=C1OCCC=C1C(O)CCc1ccccc1 (stereo not given) | -0.139 | 0.638 | -0.226 | 0.913 | 0.347 | 0.332 | -0.602 | 0.299 | 0.412 | 0.151 (inactive)
COc1ccc(O[C@H]2C=C[C@@H](c3ccccc3)O[C@@H]2COC(=O)CCC(C)=NOC(C)CN2CCCc3nc(C)c(C)cc32)cc1 (stereo not given in full) | 0.264 | 1.11 | 0.0304 | 0.381 | 0.653 | 0.584 | 1.89 | 0.901 | -0.028 | 0.503 (inactive)
CCOC(=O)[C@H](CC(C)C)NC(=O)CCC1CC(OC(=O)NCc2cccc3ccccc23)CC2(CCCC(COC(=O)NCc3cccc(C(F)(F)F)c3)O2)O1 (stereo not given in full) | -0.206 | 0.492 | -0.0868 | 0.52 | 0.312 | 0.231 | 0.841 | 0.42 | 0.0501 | 0.421 (inactive)
CO[C@H]1COC(=O)[C@@H](C)COC(=O)[C@H](COCc2ccccc2)NC(=O)CC=C[C@H]1C | -1.43 | -1.02 | -0.0555 | -0.785 | 1.36 | 1.21 | 0.844 | 1.09 | -0.841 | -0.949 (inactive)
CC(C)CON=C1[C@H]2CCn3c(=O)n(Cc4cc5c(cc4Cl)OCO5)c(=O)n3[C@H]2[C@H](O)[C@@H]2O[C@H]12 | 0.158 | 0.489 | 0.217 | 0.172 | 0.768 | 0.42 | -0.937 | 0.452 | -0.121 | 0.748 (inactive)
CCOC(=O)[C@H](Cc1ccccc1)NC(=O)CCC1CC(OC(=O)NCCc2ccc(F)cc2)CC2(CCCC(COC(=O)NCc3ccccc3)O2)O1 (stereo not given in full) | 0.704 | 1.04 | 0.254 | 0.282 | 0.63 | 0.473 | 0.216 | 0.833 | 0.115 | 0.877 (inactive)
